# About 83,000 compounds went through this panel and 20% of them were active in at least one assay; those are over-represented in the sample as a whole.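 Cells were grown in 96-well plates and exposed to the test compound at a single concentration for 48 hours; results are reported as percent growth, with values below 10 considered active.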 A number with no mark means an inactive call. Active and inactive are the calls of the source.
# Assays:
# Assay in all cases: NCI-60 one-dose screen, 48 h (100 = growth as untreated, 0 = no growth, -100 = all killed)
# Conditions in all cases: 10 µM unless noted
# SR leukemia = tested on: SR leukemia
# RPMI-8226 leukemia = tested on: RPMI-8226 leukemia
# OVCAR-8 ovarian = tested on: OVCAR-8 ovarian
# OVCAR-5 ovarian = tested on: OVCAR-5 ovarian
# OVCAR-4 ovarian = tested on: OVCAR-4 ovarian
# IGROV1 ovarian = tested on: IGROV1 ovarian
# OVCAR-3 ovarian = tested on: OVCAR-3 ovarian
# HS 578T breast = tested on: HS 578T breast
# NCI/ADR-RES ovarian = tested on: NCI/ADR-RES ovarian
Compound,growth (SR leukemia),growth (RPMI-8226 leukemia),growth (OVCAR-8 ovarian),growth (OVCAR-5 ovarian),growth (OVCAR-4 ovarian),growth (IGROV1 ovarian),growth (OVCAR-3 ovarian),growth (HS 578T breast),growth (NCI/ADR-RES ovarian)
COc1cc2ncnc(-n3ncc4cc(NC(=O)Nc5ccccc5)ccc43)c2cc1OC,26.6%,15.6%,50.1%,24.7%,7.2% (active),5.95% (active),36.1%,-18.9% (active),39.2%
CC(=O)c1cc(Nc2cc(C)nc(N)n2)cc(C(C)=O)c1,35.8%,100%,98.8%,91.6%,108%,91.7%,,94.6%,94%
COC(c1ccccc1)C(Br)C(=O)c1ccccc1 (centres undefined),79.7%,90.6%,92.1%,108%,93.1%,96.6%,115%,111%,104%
O=C1c2ccccc2CCc2ccccc21,104%,108%,99.3%,93.7%,104%,93%,103%,105%,101%
Nc1nc2c(c3cnccc13)C(c1ccc(Cl)c(Cl)c1)Cc1cnccc1-2 (centres undefined),5.08% (active),-5.48% (active),9.87% (active),-1.65% (active),14.7%,7.84% (active),-44.8% (active),9.27% (active),-13.2% (active)
Cc1c([C@H](C(Cl)Cl)[C@H](O)[C@H]2C[C@H](C)C(=O)O2)ccc2c1C(=O)[C@H]1[C@H]2C[C@@H](Br)[C@@]23O[C@@H](CO[C@H]2O)CC13C (some centres undefined),11.9%,26.7%,5.88% (active),55.6%,38.6%,36.5%,-56.5% (active),-23.2% (active),30.8%
COc1ccc(OC)c(Cn2cc3c(c2)-c2oncc2CC3)c1,22.7%,42.5%,55.5%,58.1%,69.1%,31.2%,-4.75% (active),19.2%,1.37% (active)
COC1NC(Cl)=C(C#N)C(C#N)(C#N)C1(C)C (centres undefined),98.7%,127%,107%,31.6%,111%,-21.4% (active),,104%,120%
CC1(C)Oc2cc3oc(=O)ccc3cc2C[C@@H]1OCCOS(=O)(=O)c1ccc(C#N)cc1,107%,91.9%,92.7%,97.9%,88%,100%,96%,89.7%,96.1%
O=C1CSC(c2ccccc2Cl)N1c1nnc(-c2ccncc2)o1 (centres undefined),96%,86%,103%,94.1%,97.8%,89%,108%,109%,92.3%
CC(=O)Nc1nc(C)c(C(=O)N/N=C/c2cccs2)s1,81.4%,61.9%,112%,99%,112%,-4.95% (active),121%,85.5%,99.2%
CCOC(=O)NC1=NCC(C)(C)S1,104%,108%,104%,98.9%,102%,111%,97.4%,98.7%,103%
COc1ccc(CNCCCN2C(=O)c3ccc4c5c(ccc(c35)C2=O)C(=O)N(CCCNCc2ccc(OC)c(OC)c2OC)C4=O)c(OC)c1OC,-55.4% (active),-42.3% (active),-51.1% (active),-55.4% (active),-97.3% (active),-79.6% (active),-91.8% (active),-38.2% (active),-36.5% (active)
CCCCCCCCCCCC(=O)OC(C)C(=O)Nc1ccccc1 (centres undefined),86.1%,99.8%,95.4%,95.2%,105%,103%,102%,94.3%,100%
